Source: PubChem
FAS TE block: inhibitors of human fatty acid synthase thioesterase domain; P49327; recombinant FAS-TE, OMFH fluorogenic substrate, fluorescence endpoint; inhibition, % at 15 µM; 0.67% of 360,000 active;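 active means compounds whose normalised, plate-corrected inhibition of enzyme fluorescence in the single-dose primary screen is 50% or more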;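 further: 0% = DMSO with enzyme and 100% = substrate without enzyme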
MPTP inh: blocks calcium-induced mitochondrial swelling. inhibition, % at 10 µM. isolated mouse mitochondria, Ca2+ swelling absorbance, 30 min. 1.4% of 360,000 active;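 active means inhibition of 50% or more, scaled per plate between neutral and stimulator controls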;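 further: 0% = DMSO wells given calcium and 100% = 1 mM EGTA wells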
aDG glyco act: increases alpha dystroglycan glycosylation; Pro5-aDG cells, alpha-DG glycosylation AlphaScreen (IIH6); 0% Pro5, 100% B10-LARGE cell signal; activation, % at 10 µM; 0.22% of 360,000 active; AID 624168;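 active means activation of at least 8% versus controls, or a plate z-score of at least 8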;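 further: Pro5 are CHO cells carrying HIG-tagged alpha-DG that lacks glycosylation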
CR mimetic SO: yeast age-related superoxide inhibition as caloric restriction mimetic | S. cerevisiae aged cells, superoxide DHE fluorescence; stronger effect = lower value | superoxide response (% of plate mean), % at 10 µM | 0.18% of 330,000 active;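 active means superoxide response under a set limit, about three screen SD below normal, cut at about 65% in these data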;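 further: yeast aged for seven days with compound at 30 °C before DHE staining; 100% = average MFI of all compound-treated wells on the plate with controls excluded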
Mot1-301 SUMO: inhibitors of SUMOylation pathway: yeast Mot1-301 growth rescue. S. cerevisiae Mot1-301 growth rescue, ATP luminescence, 38.5C; percent above DMSO median, 100 means doubled. growth rescue, % at 18.8 µM. 1% of 320,000 active. AID 2716;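 active means every valid replicate shows activation above 250% relative to neutral control wells; inactive means the rest, any valid replicate at or below 250%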;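 further: OY570 slx delta 5 strain wells were the positive control but not used for scaling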
H9c2 protect: protects H9c2 cardiomyocytes from peroxide injury; H2O2 injury protection, ATPLite, 2 h; protection from H2O2 cell death, % at 20 µM; 0.63% of 360,000 active; AID 588492;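 active means compounds giving at least 50% protection of heart cells from peroxide-induced death in the single-dose screen, raw or plate-pattern-corrected value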;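 further: 0% = DMSO wells with peroxide and 100% = DMSO wells without peroxide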
Active calls of the source: *. Hits are enriched below; roughly 3.8% of the tested compounds scored in any of these assays.

Screening COc1cccc(CNC(=O)Cn2ncn3cccc3c2=O)c1OC returned FAS TE block -4.4, MPTP inh -2.8, aDG glyco act 0.2, CR mimetic SO 77.1, Mot1-301 SUMO 6.1 and H9c2 protect 4.5.
CCOc1cc(-c2cc(-c3ccc(N)cc3)nc(N)c2C#N)ccc1O was read as FAS TE block 10.5, MPTP inh -0.2, aDG glyco act -0.4, CR mimetic SO 96.5, Mot1-301 SUMO -15.9 and H9c2 protect 116.2*.
Screening O=C(Cc1ccccc1)NC1CCN(Cc2ccccc2)CC1 returned FAS TE block -5.2, MPTP inh 0.3, aDG glyco act -0.2, CR mimetic SO 109.7, Mot1-301 SUMO 163.7 and H9c2 protect 0.7.
For CCN(Cc1ccccc1)S(=O)(=O)c1ccc(C(=O)N(CCCN(C)C)c2nc3cc4c(cc3s2)OCO4)cc1 the results were FAS TE block 17.6, MPTP inh 1.4, aDG glyco act 1.6, CR mimetic SO 94.2, Mot1-301 SUMO 0.9 and H9c2 protect -14.3.
O=C(Nc1ccc(N2CCN(C(=O)c3ccccc3)CC2)cc1)c1ccc2c(c1)OCCO2 was read as FAS TE block 7.9, MPTP inh -0.8, aDG glyco act 0.2, CR mimetic SO 99.7, Mot1-301 SUMO 13.6 and H9c2 protect -0.5.
Screening N#CC(C#N)=C1NC2(CCCCC2)Cc2ccccc21 returned FAS TE block 12.8, MPTP inh -0.7, aDG glyco act 0.0, CR mimetic SO 90.5, Mot1-301 SUMO -0.4 and H9c2 protect 2.0.
COCOc1ccc(C=O)cc1OCOC was read as FAS TE block -6.6, MPTP inh -2.2, aDG glyco act 0.2, CR mimetic SO 100.7, Mot1-301 SUMO -2.2 and H9c2 protect 3.4.
COc1ccc(NC(=O)CC2SC(=N)N(c3ccccc3)C2=O)c(OC)c1 (configuration not stated) was read as FAS TE block -4.8, MPTP inh -0.5, aDG glyco act -0.2, CR mimetic SO 113.2, Mot1-301 SUMO -23.6 and H9c2 protect 0.0.
For C[C@H](CO)N1C[C@H](C)[C@@H](CN(C)S(=O)(=O)c2ccc(F)cc2)Oc2ccc(NC(=O)Nc3ccccc3)cc2C1=O the results were FAS TE block 4.8, MPTP inh 1.4, aDG glyco act -0.2, CR mimetic SO 96.6, Mot1-301 SUMO -20.4 and H9c2 protect 18.3.
CCOC(=O)c1cnc(Nc2nc3ccccc3o2)nc1CSc1nnc(C)s1 was read as FAS TE block -4.4, MPTP inh -1.2, aDG glyco act 0.1, CR mimetic SO 99.7, Mot1-301 SUMO -12.0 and H9c2 protect 60.0*.
Screening CCOC(=O)N1CCC(N2C(=O)c3ccccc3C2Nc2ccc(S(=O)(=O)N(CC)CC)cc2)CC1 (configuration not stated) returned FAS TE block 8.7, MPTP inh -0.7, aDG glyco act -0.3, CR mimetic SO 101.9, Mot1-301 SUMO -7.3 and H9c2 protect 13.6.
CC1Cc2ccccc2N1C(=O)CSc1nc2c(c(=O)n(C)c(=O)n2C)n1Cc1ccccc1 (configuration not stated) was read as FAS TE block 40.0, MPTP inh 0.8, aDG glyco act -0.1, CR mimetic SO 108.0, Mot1-301 SUMO 4.7 and H9c2 protect 71.5*.
For CN(Cc1ccccc1)C(=O)CCS(=O)(=O)c1cc2c(cc1Cl)NC(=O)CO2 the results were FAS TE block -2.6, MPTP inh -1.7, aDG glyco act -0.2, CR mimetic SO 93.3, Mot1-301 SUMO 5.6 and H9c2 protect -1.0.
For CC(C)[C@H](NC(=O)N1c2ccccc2NC(=O)[C@@H]1C(C)C)C(=O)N[C@@H](C(=O)O)c1ccccc1 the results were FAS TE block -1.6, MPTP inh -1.9, aDG glyco act 0.2, CR mimetic SO 129.2, Mot1-301 SUMO 910.4* and H9c2 protect 1.8.
Screening COc1ccc(C(=O)O/N=C(/c2ccccc2)c2ccncc2)cc1 returned FAS TE block 0.1, MPTP inh -1.6, aDG glyco act 0.3, CR mimetic SO 109.9, Mot1-301 SUMO 20.8 and H9c2 protect 29.1.
For O=CC(=Cc1ccccc1)c1ccccc1 the results were FAS TE block -3.4, MPTP inh 0.3, aDG glyco act -0.1 and H9c2 protect -1.8.
`Cc1ncc(CO)c2c1Oc1nc(-c3ccccc3)nc(SCC(=O)Nc3cccc(O)c3)c1C2` gave FAS TE block -4.3, MPTP inh -1.0, aDG glyco act -0.1, CR mimetic SO 87.0, Mot1-301 SUMO 8.5 and H9c2 protect 63.0*.
